Compound activity (PubChem)
Y pestis TopoI: inhibitors of Yersinia pestis topoisomerase I. activity, % at 10 µM. AID 504884. 0.064% of 360,000 active. Y. pestis Topo-I cleavage product accumulation, plate reader; in the data active = activity above about 50%, passing the limit was not always enough; inconclusive = no clear call, values can overlap the other calls
BJeLR lethal: BJeLR cell viability loss | BJeLR (HRASV12) viability, CellTiter-Glo ATP luminescence, 48 h | inhibition, % (no concentration beside the values) | 0.17% of 300,000 active; in the data active = inhibition above about 50%; inconclusive = no clear call, values can overlap the other calls
PfHsp40 yeast: rescue of PfHsp40-mediated yeast toxicity | S. cerevisiae expressing PfHsp40, growth rescue, ATP luminescence | growth rescue, % at 12.5 µM | 0.68% of 340,000 active; in the data active = growth rescue above about 28%, passing the limit was not always enough; inconclusive = no clear call, values can overlap the other calls;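 also: yeast W303a lacking pdr1 and pdr3 grown in galactose medium; growth measured after three days at 30 °C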
PrP UTR inh: suppresses PrP 5' UTR mRNA reporter expression. cell-based PrP 5' UTR mRNA reporter, plate reader. inhibition, % (no concentration beside the values). 0.35% of 340,000 active. AID 488862; in the data active = inhibition above about 52%; also: 0 = median of the neutral control wells
CCHF vOTU inh-1: CCHFV vOTU protease inhibition; Pep-AMC fluorescence; inhibition, % at 11.5 µM; 0.55% of 370,000 active; AID 651958; also: 0% = vehicle wells with enzyme and 100% = no enzyme wells
PrPC surface inh: inhibitors of human cell surface prion protein PrPC. TR-FRET read-out. P04156. inhibition, % at 13.8 µM. AID 720596. 0.43% of 370,000 active; in the data active = inhibition above about 24%; also: 0% = median of the test wells and 100% = reference compound wells
CCHF vOTU inh-2: CCHFV vOTU protease inhibition, confirmation. shares compounds with CCHF vOTU inh-1. Recombinant CCHFV vOTU, Pep-AMC fluorescence. inhibition, % at 11.5 µM. 17% of 1,900 active. AID 686976
Active calls of the source: *; ? = inconclusive; . = no result shown; ! = not confirmed by another sample. The list is not random: actives were taken first. Their share in the collection is about 2%. Rule as the data show it, unless noted: active = inhibition above about 30%; inactive = the rest.

SMILES	Y pestis TopoI	BJeLR lethal	PfHsp40 yeast	PrP UTR inh	CCHF vOTU inh-1	PrPC surface inh	CCHF vOTU inh-2
COc1ccc(-n2c(COc3ccccc3)nnc2SCC(=O)Nc2ccc(OCc3ccccc3)cc2)cc1	.	.	.	.	15	2	.
CCCCCCCCN1C(=O)[C@H](CC(=O)N2CCN(C(=O)c3ccco3)CC2)C[C@@]2(C(=O)OC)CCCCC=C12	.	.	.	.	30*	3	-2
C=CCn1c(NS(=O)(=O)c2ccccc2)c(S(=O)(=O)c2ccc(C)cc2)c2nc3ccccc3nc21	7	5	-1	-23	33*	-8	-14
O=C(Nc1ccc(C(=O)O)cc1)/C(=C\C=C\c1ccccc1)NC(=O)c1cccc(Br)c1	1	5	0	-3	30*	4	22
CC(=O)Nc1ccc(S(=O)(=O)NC2=C(N3CCN(C)CC3)C(=O)c3ccccc3C2=O)cc1	-4	7	-1	-1	53*	-61	30*
O=C(CSc1cnc2ccccc2n1)c1ccc(F)cc1	6	1	0	-67	0	-10	.
Cc1ccc(O)c(N=CC2=C(O)c3ccccc3C2=O)c1	-15	-12	-1	-91	31*	15	10
CC(=O)N1CCn2c3c(c(=O)c4cc(C)ccc42)CCC31 (stereo not given)	-8	-4	0	-17	101*	3	16
CC(C)C[C@@H](CCCc1ccccc1)CCC(=O)N(c1ccccc1)c1ccccc1	.	.	.	.	18	-4	.
CSc1nc(-c2ccco2)nn1S(C)(=O)=O	1	-10	0	-24	36*	4	28
COc1ccc(C(=O)NC(=S)NNC(=O)c2cnccn2)cc1	4	10	0	0	-17	2	.
CCN(C(=S)NC(=O)c1ccco1)c1cccc2ccccc12	0	.	0	-26	46*	-14	-44
CN1CC[C@@]2(C)c3cc(O)ccc3N(C)[C@@H]12	2	.	-1	-10	40*!	-12	28
COc1ccccc1S(=O)(=O)N(C)C[C@H]1Oc2cc(Br)ccc2S(=O)(=O)N([C@H](C)CO)C[C@H]1C	.	.	.	.	14	-2	.
CN1OC[C@@H]2CN(C(=O)c3ccc([N+](=O)[O-])cc3)[C@H](c3ccccc3Br)C[C@@H]21	.	.	.	.	39*	-15	-16
CCOC(=O)C1CSCCS(=O)(=O)N1Cc1cccc(F)c1 (stereo not given)	.	.	.	.	-6	-4	.
CCCc1ccc(-c2cc(NC(=O)Cc3c(C)[nH]c4ccccc34)ccc2N(C)c2cccnc2)cc1	.	.	.	.	39*	17	-3
O=C(CSc1nnc(-c2ccccc2)n1-c1ccc(Cl)cc1)Nc1ccc(OCc2ccccc2)cc1	.	.	.	.	5	9	.
CC(C)c1[nH]nc2c1C(c1cccc(C(F)(F)F)c1)NC2=O (stereo not given)	.	.	.	.	0	2	.
CN(C)c1ccc(-c2nn3c(-c4ccccc4Cl)nnc3s2)cc1	7	-6	5	45	-13	7	.
COc1ccccc1CNC(=O)N(CCc1c(C)[nH]c2ccccc12)Cc1cccs1	.	.	.	.	3	2	.
O=[N+]([O-])c1ccccc1S(=O)(=O)NC1CC2CCC1C2 (stereo not given)	-2	3	-1	-23	14	-20	.
O=C(Nc1ccccc1C(=O)O)c1cccc(NC(=O)c2ccco2)c1	1	-11	0	-14	15	5	.
CN1CCS/C1=C\C=C1/SC(=S)N(CC(=O)O)C1=O	3	2	2	-12	30*	-71	13
COc1ccc(OC)c2[nH]c(=O)c(CCNC(C)=O)cc12	2	13	1	-4	-4	-4	.
SMILES	Y pestis TopoI	BJeLR lethal	PfHsp40 yeast	PrP UTR inh	CCHF vOTU inh-1	PrPC surface inh	CCHF vOTU inh-2
Cc1ccccc1NC1=C/C(=N\S(=O)(=O)c2ccc(C(=O)O)cc2)c2ccccc2C1=O	-20	15	-1	-88	107*	-24	101*
Cc1ccc(-n2cccc2/C=C2/C(=N)N3C(=NC2=O)SN=C3S(C)(=O)=O)cc1Cl	4	.	0	5	52*	7	8
CN(C(=O)CSc1nccc(=O)[nH]1)C1CCCCC1	4	.	-1	.	38*	-1	-14
CN(C)c1ccc(/C=C/[N+](=O)[O-])cc1	3	32	4	-13	11	-2	.
CCC(C)n1c(-c2cccc(S(=O)(=O)N3CCOCC3)c2)n[nH]c1=S (stereo not given)	0	.	1	-15	-6	-4	.
O=C(Nc1ccc2c(c1)OCO2)c1cc(C2CCCN(C(=O)CCCc3ccccc3)C2)on1 (stereo not given)	30	.	.	.	11	23	.
COC(=O)C1=C(C)N(C)C(=NCc2cccc(C(F)(F)F)c2)NC1c1cccc(Cl)c1 (stereo not given)	.	.	.	.	1	-15	.
O=C1Nc2ccccc2N=C(c2ccc3c(c2)OCO3)C1N(C(=O)c1ccc2ccccc2c1)C1CC1 (stereo not given)	.	.	.	.	32*	-5	-5
S=C(Nc1ccc(Cl)c(Cl)c1)N1CCCC1	1	5	0	-25	9	1	.
COc1cc(C)ccc1Oc1nc(-c2ccccc2O)nc2ccccc12	6	7	0	-5	32*	-9	-1
O=C(Nc1cccc(Cl)c1)Nc1ccnc(-c2cccnc2)n1	4	-3	1	-57	32*	-12	-20
Oc1c(CN2CCCCC2)ccc2cccnc12	5	.	47*	20	31*	6	-19
O=C(CN1C(=O)N/C(=C\c2ccccc2OCc2ccc(C(=O)O)cc2)C1=O)Nc1ccc(F)cc1	6	2	1	-7	32*	-17	-12
Cc1ccc(S(=O)(=O)Nc2cc(Cl)c(O)c3ncccc23)cc1	-16	22	-2	22	30*	-18	-3
N#CC1=C(S)N(c2ccccc2)C(c2ccc(-c3ccc(Cl)c(Cl)c3)o2)NC1=O (stereo not given)	12	9	1	-14	47*	12	30*
C[C@@H]1CCN(C2CC2)S(=O)(=O)c2c(cccc2N2CC[C@H](N(C)C)C2)O1	.	.	.	.	12	-6	.
O=C(CN1C(=O)/C(=C/c2ccccc2)SC1=S)NC1CCS(=O)(=O)C1 (stereo not given)	-3	-14	2	-13	4	2	.
COc1cc(/C=C2/C(=O)N(c3ccc([N+](=O)[O-])cc3)N=C2N2CCOCC2)ccc1O	-9	-2	0	0	115*	2	8
COc1ccc(S[C@]2(C(=O)N3CCCC3)CC(=O)N[C@@H]2c2ccc(OC)cc2)cc1	.	.	.	.	2	-10	.
CC(=O)NC(c1cccc(F)c1)c1nc(-c2ccc(C)c(C)c2)cs1 (stereo not given)	8	.	.	.	15	-1	.
CCN(CC(=O)NCc1cccs1)C(=O)CCCOc1ccc(C(C)(C)C)cc1	34	.	1	-11	31*	10	-3
COC(=O)c1cc(NC(=O)NC2CCCCN(Cc3ccc(Cl)cc3)C2=O)cc(C(=O)OC)c1 (stereo not given)	.	.	.	.	9	8	.
CN(C)c1ccc(/C=C(/C#N)C(=O)NCc2ccccc2)o1	-4	-4	1	-44	32*	-45	23
